From PubChem BioAssay AID2147 (National Center for Advancing Translational Sciences (NCATS), 2009) come the findings set out here.

Where “and” joins values, the source holds several entries; their conditions need not be identical. Equal values may be shown once. Hit rate of the full screen: of about 230,000 compounds, about 3,600 (1.6%) were called active. Another 15% or so got no clear call; they are omitted. Calls follow the shape of the dose curve; as a rule, active = well fitted inhibition curve with a large enough effect (not every such curve was filed as active); inconclusive = small, poorly fitted or top-dose-only effect, or another doubt; inactive = no such curve, though single readings can be large or run the other way. The full list was thinned out, with actives kept by preference. Where a structure was tested more than once in an assay, its records may differ in their call.
Also: nearly all actives have a fitted effect of over 50% in size.
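For activity change, negative = inhibition in this document: 0% = wells with enzyme and -100% = buffer wells without enzyme.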
Potency is read from the fitted curve at half-maximal effect.

For the assay, the target named is Lysine-specific demethylase 4E (Homo sapiens) (UniProt B2RXH2). In words: qHTS Assay for Inhibitors of Human Jumonji Domain Containing 2E (JMJD2E). Particulars: JMJD2E catalytic domain, FDH-coupled NADH fluorescence (FDH is formaldehyde dehydrogenase); series mostly up to 57.1 µM; activity change, negative = inhibition: at the top concentration. An excerpt: Assay Provider: Structural Genomics Consortium [SGC] Screening Center PI: Austin, C.P. Screening Center: NIH Chemical Genomics Center [NCGC] The fine interplay among methylation states of several lysine residues on the tails of histone proteins is a major determinant of the transcriptional state of the associated DNA coding regions and is commonly referred to as the histone code. Histone lysine demethylases catalyze the removal of methyl groups from methylated lysine sidechains on histones H3 and H4, thus antagonizing the reactions catalyzed by histone lysine methyltransferases. […] In search for novel inhibitors of JMJD2E demethylase, a member of the largest set of histone demethylases belonging to the Fe(II) and 2-oxoglutarate oxygenase (2OG) superfamily, we performed a quantitative high-throughput screen (Inglese 2006) by using an assay which utilizes a trimethylated peptide substrate corresponding to a fragment of histone H3 (sequence ARKme3STGGK) with detection of the formaldehyde co-product in real time by a formaldehyde dehydrogenase (FDH) coupled reaction. FDH catalyzes oxidation of formaldehyde to formic acid with the concomitant reduction of the non-fluorescent beta-nicotinamide adenine dinucleotide hydrate (NAD+) cofactor to the fluorescent NADH co-product. References: Inglese, J., Auld, D., Jadhav, A., Johnson, R., Simeonov, A., Yasgar, A., Zheng, W. and Austin, C. Proc Natl Acad Sci USA 2006, 103, 11473-11478. N. R. Rose, S. S. Ng, J. Mecinovic, B. M. Lienard, S. H. Bello, Z. Sun, M. A. McDonough, U. Oppermann and C. J. Schofield, J Med Chem, 2008, 51, 7053-7056. Sakurai, M., Rose, N., Schultz, L., Quinn, A., Jadhav, A., Ng, S., Oppermann, U., Schofield, C.J. and Simeonov, A. Mol BioSystems 2009, in press. S. Michael, D. Auld, C. Klumpp, A. Jadhav, W. Zheng, N. Thorne, C. Austin, J. Inglese and A. Simeonov, Assay Drug Dev Technol, 2008, 6, 637-657.
Sequence of Lysine-specific demethylase 4E (Homo sapiens) (B2RXH2 1-337 limits assumed): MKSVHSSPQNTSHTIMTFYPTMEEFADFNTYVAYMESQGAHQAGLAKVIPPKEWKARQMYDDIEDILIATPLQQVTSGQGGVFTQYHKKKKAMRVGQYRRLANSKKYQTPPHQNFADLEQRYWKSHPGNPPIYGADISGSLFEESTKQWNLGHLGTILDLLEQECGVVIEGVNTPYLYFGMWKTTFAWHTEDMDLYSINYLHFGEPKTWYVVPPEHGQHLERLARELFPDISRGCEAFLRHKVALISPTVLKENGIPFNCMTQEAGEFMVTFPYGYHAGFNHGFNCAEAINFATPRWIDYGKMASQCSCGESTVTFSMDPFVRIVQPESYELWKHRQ
Reagents and Controls: Ferrous ammonium sulfate, (+)-sodium L-ascorbate, beta-nicotinamide adenine dinucleotide hydrate (NAD+), Tween-20, formaldehyde dehydrogenase from P. putida (FDH), and disodium 2-oxoglutarate were from Sigma (St. Louis, MO). Black solid-bottom 384-well or 1,536-well assay plates were from Greiner Bio-One (Monroe, NC). Enzyme was supplied by Prof. Udo Oppermann, SGC-Oxford. The catalytic domain of human JMJD2E (residues 1-337) was produced as an N-terminally His6-tagged protein in E. coli, and purified by Ni-affinity chromatography and size-exclusion chromatography, and stored in HEPES 50 mM/ NaCl 500 mM pH 7.5, as reported in Rose 2008. The trimethylated histone peptide substrate ARK(me3)STGGK was synthesized and HPLC-purified by the Tufts University Core Facility (Boston, MA). Substrate solution (Sakurai 2009) contained 50 uM ARK(me3)STGGK, 0.00025 U/uL FDH, 50 uM 2-oxoglutarate, 250 uM NAD+, 1 mM ascorbate, and 10 uM ferrous ammonium sulfate. Controls and plate map: Buffer (150 mM HEPES pH 7.5 containing 0.01% Tween-20) in columns 3 and 4 as negative control (no enzyme) and 100 nM JMJD2E final concentration in columns 1,2, and 5-48. Assay Steps: Enzyme and buffer solutions (3 uL) were dispensed into a 1,536-well Greiner black solid-bottom assay plate. The library compounds (23 nL) were transferred using a Kalypsys pintool equipped with 1,536-pin array. The plate was incubated at room temperature (15 min), and then a 1 uL aliquot of substrate solution was added to initiate the reaction. The plate was transferred to ViewLux imager where an initial reading using standard UV optics (Ex 340 nm, Em 450 nm) was obtained. The plate was then removed from the reader, incubated for 30 minutes at room temperature, and returned to the reader for a second fluorescence reading. A fully automated robotic screening system (Kalypsys Inc, San diego, CA) was used to perform the above steps as described previously (Michael 2008). […]
(Quantitative high-throughput screening tests each substance at several concentrations.)
Turning to `Fc1ccc(N2CCN(Cc3cnc(Oc4ccc(Br)cc4)s3)CC2)cc1`, the “activity change, negative = inhibition” value was -5.18% (inactive).
On to `Cn1c(C(=O)O)ccc1S(=O)(=O)N(Cc1ccccc1)Cc1ccccc1`, for which the “activity change, negative = inhibition” value was 2.7% (inactive).
Same read-out and setting: in the case of `O=C1/C(=C/c2cccs2)SC(=S)N1C1CCS(=O)(=O)C1` (configuration not stated) it was 1.93% (inactive); in that of `Cc1ccc(NC(=O)/C(=C\c2ccccc2)NC(=O)c2ccco2)cc1`, 8.1% (inactive).
The same measure, in the same setting: with `CC(C)[C@@H](CC(=O)N[C@@H]1CCNC[C@H]1C(=O)N[C@H](CC(=O)N[C@@H](CCC(=O)O)CC(=O)O)Cc1ccccc1)NC(=O)C[C@H](CO)NC(=O)[C@@H]1CNCC[C@H]1N` the figure was -2.84% (inactive); with `CS(=O)(=O)c1sc(C(=O)NC(=S)Nc2ccc(OC(F)(F)F)cc2)c2c1C=CCC2`, -6.61% (inactive).
Still for that read-out and setting: with `NC(=O)COc1ccc(NC(=O)c2ccccc2-c2ccccc2)cc1` the figure was -9.16% (inactive).
As for `COc1ccccc1OCCNCC(O)COc1cccc2[nH]c3ccccc3c12` (configuration not stated), the Potency result is “inactive and 25.1 µM (active)”.
With `CCN(CC)S(=O)(=O)c1ccc(N2CCOCC2)c(NC(=O)C2COc3ccccc3O2)c1` (configuration not stated), the “activity change, negative = inhibition” value is -5.42% (inactive).
The same measure, in the same setting: in the case of `CC(C)(C)OC(=O)NCCCCCC(=O)N/N=C/c1coc2ccccc2c1=O` it was 2.67% (inactive); in that of `Cc1ccnc(SCC(N)=O)n1`, 0.789% (inactive).
Turning to `O=C(NNC(=S)NC(=O)c1cn(-c2ccccc2)nc1-c1ccccc1)c1ccncc1`, the Potency is 14.1 µM (active).
As for `CC(C)C1N=C2c3ccccc3N=C(SCC(=O)c3ccc(O)c(O)c3)N2C1=O` (configuration not stated), the Potency is 25.1 µM (active).
With `Cc1c(Cl)cccc1NC(=S)N(Cc1ccccc1)Cc1cccnc1`, the “activity change, negative = inhibition” value was 4.24% (inactive).
As to `COc1ccc(C2CC(=O)c3c(O)cc(OC4OC(COC5OC(C)C(O)C(O)C5O)C(O)C(O)C4O)cc3O2)cc1O` (configuration not stated), the “activity change, negative = inhibition” value is 2.92% (inactive).
Same read-out and setting: in the case of `COC(=O)N(NC(=O)C(O)(C(C)C)C(C)C)c1ccccc1` it was 2.87% (inactive).
On the same count and under the same terms, with `Cc1nc2ccccc2n1CC(=O)N/N=C/c1cccnc1` the figure was -7.57% (inactive); with `COC(=O)C1=C(N)Oc2cc(C)[nH]c(=O)c2C1c1ccc(Cl)cc1` (configuration not stated), 8.59% (inactive).
Regarding `CCN(CC)CCN1C(=O)C(=O)/C(=C(/O)c2ccc(OC)c(OC)c2)C1c1ccccn1` (configuration not stated), the Potency is 22.4 µM (active).
For the molecule `O=C1CSC(=S)N1/N=C/c1ccc(O)c([N+](=O)[O-])c1`, the “activity change, negative = inhibition” value is -16.3% (inactive).
Same read-out and setting: in the case of `O=C(Nc1ccc(F)cc1)c1cc2c(s1)CCCC2` it was 0.588% (inactive).
On to `Cc1c([N+](=O)[O-])c(N)nn1C`, for which the “activity change, negative = inhibition” value was 5.36% (inactive).
As for `Cc1ccc(CN(Cc2cccnc2)C(=S)Nc2cc(Cl)ccc2C)cc1`, the “activity change, negative = inhibition” value is -10% (inactive).
Still for that read-out and setting: in the case of `CC(C)(C)NCC(O)COc1cccc2[nH]c(=O)[nH]c12` (configuration not stated) it was 0.739% (inactive); in that of `O=C(CS(=O)(=O)c1ccc(C(F)(F)F)cn1)NNC(=O)c1ccccc1`, 3.69% (inactive); in that of `Nc1ccccc1Sc1ccc(C(F)(F)F)cc1[N+](=O)[O-]`, -29.3% (inactive).
In the case of `COc1ccc(NS(=O)(=O)c2ccc(O)c(C(=O)OCC(=O)NC3CCCCC3)c2)cc1`, the “activity change, negative = inhibition” value is -4.29% (inactive).
For the molecule `Cc1nnc(N/N=C/c2ccccn2)[nH]c1=O`, the Potency was 7.94 µM (active).
Turning to `Cc1ccc(-c2nc(-c3cccnc3)sc2CC(=O)Nc2ccc(C)c(Cl)c2)cc1`, the Potency was 15.8 µM (active).
In the case of `c1ccc(C2c3[nH]c4ccccc4c3CCN2Cc2cccn2-c2cccnc2)nc1` (configuration not stated), the Potency is 14.1 µM (active).
Regarding `Oc1c(C=Nc2cccc3nsnc23)ccc2ccccc12`, the “activity change, negative = inhibition” value was -9.64% (inactive).
The same measure, in the same setting: in the case of `CC(C)(C)c1cc(C(=O)N/N=C/c2ccc([N+](=O)[O-])s2)n[nH]1` it was 0.226% (inactive).
On the same count and under the same terms, with `O=C1CCN(C(=S)NCCc2ccccc2)CC1` the figure was 2.72% (inactive).
Regarding `CCn1c2ccccc2c2cc(NC(=O)Nc3ccc([N+](=O)[O-])cc3C)ccc21`, the “activity change, negative = inhibition” value was -7.5% (inactive).
With `COc1ccc(N2CCN(Cc3ccc(Br)s3)CC2)cc1`, the Potency is 14.1 µM (active).
Consider `OCCC1CN(Cc2ccc(Oc3ncccn3)cc2)CCN1CCc1ccccc1` (configuration not stated), for which the “activity change, negative = inhibition” value was -5.89% (inactive).
Same read-out and setting: in the case of `CSc1ccccc1NC(=O)CN(C)CC(=O)Nc1cccc(Br)c1` it was -20.7% (inactive).
Same read-out and setting: in the case of `Cc1nc2cccnc2nc1C` it was 1.81% (inactive).
Still for that read-out and setting: with `Cc1noc(C)c1-c1nc(CSc2ccc(Cl)cc2)no1` the figure was -5.99% (inactive).
For `Cc1cc(=O)[nH]c(S)c1C#N`, the Potency is 28.2 µM (active).
Regarding `CCOC(=O)N1CCN(C(=O)c2cn(C)c3ccc(S(=O)(=O)N4CCCC4)cc3c2=O)CC1`, the “activity change, negative = inhibition” value is -0.344% (inactive).
The same measure, in the same setting: in the case of `Cc1ccc(NNC(=O)c2c(F)cccc2Cl)cc1Cl` it was -12.8% (inactive).
As to `CN(c1ccccn1)c1ncnc2[nH]ncc12`, the “activity change, negative = inhibition” value was -4.74% (inactive).
On the same count and under the same terms, with `CN(C)S(=O)(=O)c1cccc(C(=O)Nc2cccnc2)c1` the figure was -1.43% (inactive).
The same measure, in the same setting: in the case of `Oc1ccc(/C=N/Nc2nc(-c3ccccc3F)nc3ccccc23)c(O)c1` it was -27.2% (inactive); in that of `S=C(NCCc1ccccc1)N1CCCCC1`, 0.522% (inactive).
Still for that read-out and setting: with `COCCNC(=O)/C(C#N)=C/c1cccc(OCc2ccccc2)c1` the figure was -8.01% (inactive); with `COc1ccc(Cc2nnc(SC)[nH]c2=O)cc1`, 8.09% (inactive).
As to `COc1cc(C2C(C#N)=C(C)NC3=C2C(=O)CC(C)(C)C3)ccc1O` (configuration not stated), the Potency was 12.6 µM (active).
On to `CCn1cc(C(=O)NCC2CCCO2)c(=O)c2cc(S(=O)(=O)N3CCCCC3)ccc21` (configuration not stated), for which the “activity change, negative = inhibition” value was -1.81% (inactive).
As to `Oc1ccc(/C=N/NC2=NCCCCC2)c(O)c1`, the Potency is 22.4 µM (active).
`COc1cc(/C=C2/C(=O)NN(c3ccc(F)cc3)C2=O)cc([N+](=O)[O-])c1O`: the “activity change, negative = inhibition” value is -19.9% (inactive).
